Laboratory results published in PubChem BioAssay AID1159580 (chemical genetic matrix, 2015).
Several values for one entry are separate records, joined by “and”; a condition that tells them apart may be missing. Equal values may be shown once. Among all 5,500 compounds or so, about 2,000 (36%) were called active. Roughly 18% stayed inconclusive and do not appear here. No stated cut-off is given here; in the data, active means normalized growth mostly below about 0.91 (no sharp cut-off); inconclusive means no clear call, values can overlap the other calls; inactive means mostly above about 0.92. This is one part of the list.

Assay: chemical genetic growth profiling, strain panel (AID 1159580);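 further: tested at 20 µM; growth read once vehicle control cultures reached saturation at 30 °C; 1 = growth at the plate median or of vehicle wells; lower values mean less growth of the strain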
Conditions: S. cerevisiae deletion strains, growth OD

Measured: normalized growth

CCN(CC)CCOC(=O)C(Cc1cccc2ccccc12)CC1CCCO1 (stereo not given)
inactive: locus YAL013W, strain DEP1, hits give low values 1.03 | locus YAL021C, strain ccr4, hits give low values 1 | locus YAL026C, strain drs2, hits give low values 1.01 | locus YAL030W, strain snc1, hits give low values 0.998 | locus YBL061C, strain skt5, hits give low values 1.01 | locus YBR009C, strain hhf1, hits give low values 1.01 | locus YBR021W, strain FUR4, hits give low values 1.02 | locus YBR023C, strain chs3, hits give low values 1.01 | locus YBR171W, strain sec66, hits give low values 1.02 | locus YBR229C, strain ROT2, hits give low values 1 | locus YBR231C, strain swc5, hits give low values 0.995 | locus YBR279W, strain paf1, hits give low values 1.01 | locus YCL011C, strain gbp2, hits give low values 1.01 | locus YCL016C, strain dcc1, hits give low values 1.01 | locus YCL029C, strain bik1, hits give low values 1.01 | locus YCL061C, strain MRC1, hits give low values 1.01 | locus YCL069W, strain vba3, hits give low values 1.01 | locus YCR088W, strain abp1, hits give low values 1 | locus YDL005C, strain med2, hits give low values 1.01 | locus YDL035C, strain GPR1, hits give low values 1.02 | locus YDL040C, strain nat1, hits give low values 1.01 | locus YDL074C, strain BRE1, hits give low values 1.02 | locus YDL101C, strain DUN1, hits give low values 1 | locus YDL134C, strain PPH21, hits give low values 1.01 | locus YDL185W, strain tfp1, hits give low values 1.01 | locus YDL192W, strain arf1, hits give low values 1.01 | locus YDR001C, strain nth1, hits give low values 1.01 | locus YDR069C, strain doa4, hits give low values 1.02 | locus YDR101C, strain arx1, hits give low values 1.02 | locus YDR137W, strain rgp1, hits give low values 1.07 | locus YDR159W, strain sac3, hits give low values 1.02 | locus YDR162C, strain NBP2, hits give low values 1.02 | locus YDR195W, strain ref2 0.996 | locus YDR297W, strain sur2, hits give low values 1.01 | locus YDR318W, strain mcm21, hits give low values 1 | locus YDR334W, strain swr1, hits give low values 1.01 | locus YDR335W, strain msn5, hits give low values 1.01 | locus YDR388W, hits give low values 1.01 | locus YDR392W, strain spt3, hits give low values 1.01 | locus YDR502C, strain sam2, hits give low values 1.01 | locus YEL003W, strain gim4, hits give low values 1.01 | locus YEL037C, strain rad23, hits give low values 1.01 | locus YEL061C, strain CIN8 (second series), hits give low values 1.01 | locus YEL061C, strain CIN8, hits give low values 1.01 | locus YER015W, strain faa2, hits give low values 1.01 | locus YER016W, strain bim1, hits give low values 1.01 | locus YER110C, hits give low values 0.99 | locus YER111C, strain swi4, hits give low values 1.01 | locus YER155C, strain BEM2 (second series), hits give low values 1.01 | locus YER155C, strain BEM2, hits give low values 1 | locus YER167W, strain BCK2, hits give low values 1.01 | locus YFR010W, strain ubp6, hits give low values 1.02 | locus YGL078C, strain dbp3, hits give low values 1.02 | locus YGL086W, strain mad1, hits give low values 1.01 | locus YGL167C, strain pmr1, hits give low values 1.01 | locus YGL173C, strain kem1, hits give low values 1.01 | locus YGL227W, strain vid30, hits give low values 1 | locus YGL240W, strain doc1, hits give low values 1.01 | locus YGL248W, strain PDE1, hits give low values 1.01 | locus YGL253W, strain hxk2, hits give low values 1.01 | locus YGR078C, strain PAC10, hits give low values 1.03 | locus YGR135W, strain pre9, hits give low values 0.998 | locus YGR252W, strain gcn5, hits give low values 1.02 | locus YHR013C, strain ard1, hits give low values 1.01 | locus YHR027C, strain rpn1, hits give low values 1.01 | locus YHR030C, strain SLT2, hits give low values 1.01 and 0.997 | locus YHR079C, strain IRE1 (second series), hits give low values 1 | locus YHR079C, strain IRE1, hits give low values 0.985 | locus YHR094C, strain hxt1, hits give low values 0.997 | locus YHR129C, strain ARP1, hits give low values 1.01 | locus YHR142W, strain chs7, hits give low values 1.02 | locus YHR200W, strain rpn10, hits give low values 1.01 | locus YIL066C, strain RNR3, hits give low values 1.03 | locus YIL073C, strain SPO22, hits give low values 1.08 | locus YIL125W, strain kgd1, hits give low values 1 | locus YIR030C, strain dcg1, hits give low values 1.01 | locus YJL092W, strain hpr5, hits give low values 1.01 | locus YJL095W, strain BCK1 (second series), hits give low values 1 | locus YJL095W, strain BCK1, hits give low values 1.03 and 0.993 | locus YJL115W, strain asf1, hits give low values 1 | locus YJL129C, strain trk1, hits give low values 0.998 | locus YJL134W, strain LCB3, hits give low values 1 | locus YJL154C, strain vps35, hits give low values 1.01 | locus YJL164C, strain tpk1, hits give low values 1.01 | locus YJL166W, strain qcr8, hits give low values 1 | locus YJL168C, strain set2, hits give low values 0.998 | locus YJL187C, strain SWE1 (second series), hits give low values 1.02 | locus YJL187C, strain SWE1, hits give low values 1.01 | locus YJR043C, strain POL32, hits give low values 1.02 | locus YJR066W, strain TOR1, hits give low values 0.95 | locus YKL009W, strain mrt4, hits give low values 0.989 | locus YKL068W, hits give low values 1 | locus YKL085W, strain MDH1 (second series), hits give low values 1 | locus YKL085W, strain MDH1, hits give low values 1 | locus YKL160W, strain elf1, hits give low values 1 | locus YKR001C, strain vps1, hits give low values 1.01 | locus YKR026C, strain gcn3, hits give low values 1.01 | locus YKR091W, strain srl3, hits give low values 1 | locus YLL001W, strain dnm1, hits give low values 0.999 | locus YLL026W, hits give low values 1 | locus YLL041C, strain sdh2, hits give low values 1.01 | locus YLR027C, strain aat2, hits give low values 1.01 | locus YLR039C, strain RIC1, hits give low values 1.11 | locus YLR058C, strain SHM2, hits give low values 1.01 | locus YLR102C, strain apc9, hits give low values 0.992 | locus YLR113W, strain HOG1, hits give low values 0.986 | locus YLR221C, strain rsa3, hits give low values 1.01 | locus YLR258W, strain gsy2, hits give low values 1 | locus YLR262C, strain YPT6 (second series), hits give low values 1.03 | locus YLR262C, strain YPT6, hits give low values 1.06 | locus YLR268W, strain sec22, hits give low values 1.02 | locus YLR320W, strain mms22, hits give low values 1.03 | locus YLR330W, strain CHS5, hits give low values 1.01 | locus YLR342W, strain FKS1 (second series), hits give low values 1.02 | locus YLR342W, strain FKS1, hits give low values 1.01 | locus YLR357W, strain rsc2, hits give low values 0.998 | locus YLR370C, strain arc18, hits give low values 1.01 | locus YLR371W, strain rom2, hits give low values 1.01 | locus YLR384C, strain iki3, hits give low values 1.02 | locus YLR418C, strain cdc73, hits give low values 1.02 | locus YML016C, strain PPZ1, hits give low values 1 | locus YML032C, strain rad52, hits give low values 1.01 | locus YML120C, strain ndi1, hits give low values 1 | locus YML124C, strain tub3, hits give low values 1 | locus YMR058W, strain fet3, hits give low values 1.01 | locus YMR078C, strain ctf18, hits give low values 1.02 | locus YMR125W, strain sto1, hits give low values 1.01 | locus YMR129W, hits give low values 1.01 | locus YMR205C, strain PFK2, hits give low values 1.02 | locus YMR223W, strain ubp8, hits give low values 1.02 | locus YMR231W, strain pep5, hits give low values 1.02 | locus YMR307W, strain GAS1, hits give low values 0.965 | locus YNL067W, strain RPL9B, hits give low values 1.03 | locus YNL071W, strain lat1, hits give low values 1.01 | locus YNL153C, strain GIM3, hits give low values 1.03 | locus YNL183C, strain NPR1, hits give low values 0.939 | locus YNL209W, strain ssb2, hits give low values 1.02 | locus YNL233W, strain BNI4, hits give low values 1.03 | locus YNL248C, strain rpa49, hits give low values 1.01 | locus YNL250W, strain rad50, hits give low values 1.01 | locus YNL271C, strain bni1, hits give low values 0.998 | locus YNL298W, strain CLA4, hits give low values 0.998 | locus YNL307C, strain MCK1, hits give low values 1.02 | locus YNL322C, strain KRE1 (second series), hits give low values 0.996 | locus YNR049C, strain mso1, hits give low values 0.997 | locus YNR052C, strain pop2, hits give low values 0.993 | locus YOL006C, strain TOP1, hits give low values 1.14 | locus YOL012C, strain htz1 0.825 | locus YOL147C, strain pex11, hits give low values 1 | locus YOR001W, strain rrp6, hits give low values 1.01 | locus YOR061W, strain CKA2, hits give low values 1.01 | locus YOR069W, strain VPS5, hits give low values 1 | locus YOR070C, strain gyp1, hits give low values 1 | locus YOR080W, strain dia2, hits give low values 1 | locus YOR083W, strain WHI5, hits give low values 1.01 | locus YOR106W, strain vam3, hits give low values 0.998 | locus YOR136W, strain idh2, hits give low values 1.01 | locus YOR144C, strain elg1, hits give low values 1 | locus YOR184W, strain ser1, hits give low values 1.01 | locus YOR231W, strain MKK1, hits give low values 0.978 | locus YOR265W, strain rbl2, hits give low values 1 | locus YOR270C, strain vph1, hits give low values 1.03 | locus YOR290C, strain snf2, hits give low values 1 | locus YOR316C, strain cot1, hits give low values 1.01 | locus YPL051W, strain arl3, hits give low values 1 | locus YPL055C, strain LGE1, hits give low values 1.02 | locus YPL078C, strain atp4, hits give low values 1.01 | locus YPL106C, strain sse1, hits give low values 1.01 | locus YPL240C, strain hsp82, hits give low values 1 | locus YPL256C, strain CLN2, hits give low values 0.964 | locus YPR119W, strain clb2, hits give low values 0.996 | locus YPR141C, strain kar3, hits give low values 1.01 | locus YPR163C, strain tif3, hits give low values 1.01 | locus YPR167C, strain met16, hits give low values 1 | strain wtn01, hits give low values 1
